Test results as given in PubChem BioAssay (NCATS).
Inconclusive results are not listed. The source made the active and inactive calls. Calls follow the shape of the dose curve; as a rule, active = well fitted curve in the direction sought with a large enough effect; inconclusive = small, poorly fitted or top-dose-only effect, or another doubt; inactive = no such curve, though single readings can be large; an effect the other way counts as inactive or inconclusive.

Tests used:
[1] = qHTS to identify inhibitors of the type 1 interferon - major histocompatibility complex class I in skeletal muscle: primary screen against the NCATS LOPAC collection (AID 1347405);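 also: lytic HiBiT luminescence reporting HLA-B protein level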
Procedure, shortened: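 Immortalized human C25cl48 myoblasts with HiBiT knocked into endogenous HLA-B*08:01 were stimulated with 4.0 ng/ml IFN-beta and given compounds in a 7-point, 1:4.3 titration from 46 uM final; after 24 hrs, lytic HiBiT luminescence was read.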

[2] = qHTS for inhibitors of adenylyl cyclases using a fission yeast platform: a pilot screen against the NCATS LOPAC library (AID 1347410)
Procedure, shortened: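 Growth medium went into the plates first, then compounds were pinned (final up to 57 µM), then CHP2027 yeast were added. Plates were incubated overnight (18 h) at 30C in the dark, and GFP was measured by laser scanning cytometry.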

[3] = Validation qHTS assay for inhibitors of Activation Induced Cytidine Deaminase (AID): UDG Counterscreen signal (AID 1347427)
Procedure, shortened: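 Counterscreen read of UDG activity (2 U/mL, 4/3x) in the FRET deamination format with AID (1 uM, 4/3x), DJC20/DJC23 substrates (250 nM, 4x), 4 h at room temperature. NaOH stop, fluorescence at 560 ex/665 em.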

[4] = target: Single-stranded DNA cytosine deaminase (Homo sapiens) (UniProt Q9GZX7); assay: Validation qHTS assay for inhibitors of Activation Induced Cytidine Deaminase (AID): AID signal (AID 1347429)
Sequence of Single-stranded DNA cytosine deaminase (Homo sapiens) (Q9GZX7 whole entry, looked up): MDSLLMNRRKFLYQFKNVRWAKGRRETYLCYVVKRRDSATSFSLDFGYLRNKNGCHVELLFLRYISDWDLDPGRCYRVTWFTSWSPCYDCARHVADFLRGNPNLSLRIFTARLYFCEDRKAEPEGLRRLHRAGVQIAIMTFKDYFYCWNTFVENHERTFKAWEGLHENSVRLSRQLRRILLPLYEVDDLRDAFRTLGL
Procedure, shortened: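 AID and UDG were combined and compounds added at final up to 114 uM, then DJC20/DJC23 FRET substrate was added for 4 hr at room temperature. NaOH was then added for 30 min before fluorescence was read at 540/590 nm.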

[5] = qHTS to identify inhibitors of the type 1 interferon - major histocompatibility complex class I in skeletal muscle: primary screen against the NCATS Pharmaceutical Collection (AID 1347407);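 also: luminescence of HiBiT knocked into endogenous HLA-B as interferon-induced MHC class I level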
Procedure, shortened: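 Cells were seeded with 4 ng/ml IFN-beta, incubated 1 h, then dosed with compounds over eight 1:5 steps up to 46 uM final. After 24 h at 37 C, HiBiT lytic reagent was added and luminescence read after 10 min lysis in the dark.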

[6] = target: Protein phosphatase 1D (Homo sapiens) (UniProt O15297); assay: RapidFire Mass Spectrometry qHTS Assay for Modulators of WT P53-Induced Phosphatase 1 (WIP1) (AID 1347424);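 also: amount of dephosphorylated VEPPL-S-QETFS peptide product formed by WIP1; series mostly up to about 63 µM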
Sequence of Protein phosphatase 1D (Homo sapiens) (O15297 whole entry, looked up): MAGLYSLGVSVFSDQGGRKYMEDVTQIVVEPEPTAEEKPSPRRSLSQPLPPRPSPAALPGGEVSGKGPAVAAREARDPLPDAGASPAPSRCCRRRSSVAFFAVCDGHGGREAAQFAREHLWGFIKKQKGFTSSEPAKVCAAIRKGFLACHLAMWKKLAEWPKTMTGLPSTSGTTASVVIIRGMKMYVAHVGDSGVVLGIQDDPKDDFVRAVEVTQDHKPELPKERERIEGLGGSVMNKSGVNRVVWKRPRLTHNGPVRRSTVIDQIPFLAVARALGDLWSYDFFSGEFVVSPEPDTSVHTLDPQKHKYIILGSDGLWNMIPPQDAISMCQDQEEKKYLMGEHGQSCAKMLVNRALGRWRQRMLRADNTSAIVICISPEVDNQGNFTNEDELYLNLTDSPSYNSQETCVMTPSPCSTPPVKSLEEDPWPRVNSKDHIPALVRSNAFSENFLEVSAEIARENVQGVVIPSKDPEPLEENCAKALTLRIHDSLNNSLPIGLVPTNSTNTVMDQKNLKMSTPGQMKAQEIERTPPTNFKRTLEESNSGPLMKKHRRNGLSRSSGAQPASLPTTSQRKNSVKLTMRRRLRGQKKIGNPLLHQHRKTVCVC
Procedure, shortened: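 10 nM WIP1 preincubated with compounds 1 hr at room temperature in pH 7.5 Tris buffer with 30 mM MgCl2, 1 mM TCEP; 2 uM VEPPL-pS-QETFS phosphopeptide for 5 min, formic acid quench; dephosphorylated product quantified by RapidFire MS against labelled standard.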

[7] = target: Protein phosphatase 1D (Homo sapiens) (UniProt O15297); assay: Rhodamine-PBP qHTS Assay for Modulators of WT P53-Induced Phosphatase 1 (WIP1) (AID 1347425)
Procedure, shortened: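 Read-out: Rhodamine-PBP fluorescence (ex 525/em 598 nm) for released Pi, read each minute for 11 min after adding 10 uM VEPPL-pS-QETFS; signal taken as f1 minus pre-substrate f0. Enzyme 5 nM WIP1 with 1 hr room-temperature compound preincubation.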

[8] = Primary qHTS for inhibitors of La Crosse Virus (LACV) - induced cell death in SH-SY5Y cells (AID 1508616);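 also: top concentration of the series differs between compounds; higher means more rescue of cells from virus-induced death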
Procedure, shortened: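 Luminescent ATP readout (ATPLite 1step, 5 min room temperature) measured rescue from LACV-induced death after 6 days of infection at 0.01 MOI; normalized to infected DMSO wells and uninfected DMSO wells.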

Measured: Potency

O=C1NC(O)=NC1(c1ccccc1)c1ccccc1
inactive: [1] | [2]

N=c1ccn2c(n1)O[C@H]1[C@H](O)[C@@H](CO)O[C@H]12
inactive: [1] | [2] | [3] | [4]

CC(C)c1cccc(C(C)C)c1N1C(=O)c2ccc(O)cc2C1=O
inactive: [1] | [2]

CN1CC(=O)N/C1=N/C(=O)Nc1cccc(Cl)c1
inactive: [1] | [5] | [2] | [6] | [7] | [4] | [8]

O=C(c1ccc(Cl)cc1)N1CCN(c2ccc([N+](=O)[O-])c3ncccc23)CC1
inactive: [1] | [2] | [3] | [4]

CNc1ncnc2c1ncn2[C@@H]1O[C@H](CO)[C@@H](O)[C@H]1O
inactive: [1] | [2] | [3] | [8]

C[C@@H](CN1CCC(Cc2ccccc2)CC1)[C@@H](O)c1ccc(O)cc1
inactive: [1] | [2] | [3] | [4] | [8]

Nc1nc(Cl)nc2c1ncn2[C@@H]1O[C@H](CO)[C@@H](O)[C@H]1O
inactive: [1] | [2] | [3] | [4] | [8]

C=CC(N)CCC(=O)O (centres undefined)
inactive: [1] | [2] | [3] | [4] | [8]

CNC(=O)[C@H]1O[C@@H](n2cnc3c(NCc4cccc(I)c4)ncnc32)[C@H](O)[C@@H]1O
inactive: [1] | [2] | [3] | [4]

CC(=O)SCC[N+](C)(C)C
inactive: [1] | [2] | [3] | [4] | [8]

COc1cc2c(CCNC(C)=O)c[nH]c2cc1Cl
inactive: [1] | [2] | [3] | [4] | [8]

O=c1[nH]c2cc([N+](=O)[O-])c([N+](=O)[O-])cc2[nH]c1=O
inactive: [1] | [2] | [3] | [4] | [8]

Nc1ncnc2c1ncn2[C@@H]1O[C@H](COP(=O)(O)OP(=O)(O)OP(=O)(O)OP(=O)(O)OC[C@@H]2O[C@H](n3cnc4c(N)ncnc43)[C@@H](O)[C@H]2O)[C@@H](O)[C@H]1O
inactive: [1] | [2] | [3] | [4] | [8]

Brc1c(Br)c(Br)c2n[nH]nc2c1Br
inactive: [1] | [2] | [3] | [4] | [8]

CC1(C)CCC=[N+]1[O-]
inactive: [1] | [2] | [3] | [4] | [8]

N[C@@H](CC(=O)O)C(=O)O
inactive: [1] | [2] | [3] | [4] | [8]

COc1cc(C(O)CO)ccc1OS(=O)(=O)O (centres undefined)
inactive: [1] | [2] | [3] | [4] | [8]

C=CC(C)=C[C@@]1(C)SC(=O)C(C)=C1O
inactive: [1] | [2] | [3] | [4] | [8]

Nc1nc(Nc2ccccc2)nc2c1ncn2[C@@H]1O[C@H](CO)[C@@H](O)[C@H]1O
inactive: [1] | [2] | [3] | [4] | [8]

CN(C)C(N)=NCCC[C@H](N)C(=O)O
inactive: [1] | [2] | [3] | [4] | [8]

CCCCC#Cc1nc(NC)c2ncn([C@@H]3O[C@H](CO)[C@@H](O)[C@H]3O)c2n1
inactive: [1] | [2] | [3] | [4]

O=C(Nc1cccc(C(=O)Nc2ccc(S(=O)(=O)O)c3cc(S(=O)(=O)O)cc(S(=O)(=O)O)c23)c1)Nc1cccc(C(=O)Nc2ccc(S(=O)(=O)O)c3cc(S(=O)(=O)O)cc(S(=O)(=O)O)c23)c1
inactive: [1] | [2] | [3] | [8]

COc1ccccc1CNCCCCCCNCCCCCCCCNCCCCCCNCc1ccccc1OC
inactive: [1] | [2] | [3] | [4] | [8]

O=C(O)c1cc(=O)c2c(Cl)cc(Cl)cc2[nH]1
inactive: [1] | [2] | [3] | [8]

COc1ccc(NC(=O)/C=C/c2ccc(Cl)cc2)cc1
inactive: [1] | [2] | [3] | [4] | [8]

CO/N=C(\C(=O)N[C@@H]1C(=O)N2C(C(=O)O)=C(COC(C)=O)CS[C@H]12)c1csc(N)n1
inactive: [1] | [2] | [3] | [4] | [8]

O=C(CCCCCN1CCN(c2ccccc2-c2ccccc2)CC1)NC1CCCc2ccccc21 (centres undefined)
inactive: [1] | [2] | [3] | [4] | [8]

O=C(c1ccc(OCCCc2cnc[nH]2)cc1)C1CC1
inactive: [1] | [2] | [3] | [4] | [8]

N#C/C(=C\c1ccc(O)c(O)c1)C(=O)c1ccc(O)c(O)c1
inactive: [1] | [2] | [3] | [4] | [8]
